Screening results (PubChem)
p53ts 39C tox: kills p53ts cells at the nonpermissive temperature. AID 902. Potency, µM (highest dose often 46.1 µM), inactives show at the top dose activity change, negative = cell killing, usual class: cytotoxic. 130,000 tested, 1.5% active. H1299-p53A138V viability at 39C, ATP luminescence, 24 h; also: % is scaled to controls: 0 for no effect and ±100 for the full control effect; nearly all actives have a fitted effect of over 55% in size
Peg3 imprint: inducers of genomic imprint erasure in mouse ES cells; Potency, µM (top dose mostly 60.7 µM), for the others: top-dose activity change, positive = activation, hits mostly activators; mouse ES Peg3-LacZ reporter, beta-gal luminescence, 40 h; AID 1948; 110,000 tested, 0.02% active
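Imprint erasure is scored as LacZ activity from the silenced maternal Peg3 allele in feeder-free female ES cells cultured 40 h with LIF. Luminescence is normalized to in-plate negative controls and fitted to the Hill equation.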
IkB sig inh: suppresses IkB signaling in ABC-DLBCL reporter cells | ABC-DLBCL IkBa-CBG/CBR dual luciferase ratio, 4 h; response scale: scaled: untreated 0%, proteasome inhibitor 100% | Potency, µM (top dose mostly 57.1 µM), for the others: at the highest dose IkBa stabilization activation | 110,000 tested, 0.04% active; active = well fitted curve in the direction sought with a large enough effect in the signal ratio, not every such curve was filed as active; inconclusive = small, poorly fitted or top-dose-only effect, or a change in a side signal; the % refers to the signal ratio;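 also: the direction sought is a rising ratio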
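Curves were fitted separately to fusion (green), unfused (red) and ratio luminescence, then classed by r2, magnitude and activity. Cells: OCI-Ly3, 4 h compound plus doxycycline at 37C; 10 uM MG-132 defined full response.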
p53ts 32C tox: cytotoxicity in p53ts cells at permissive temperature; H1299-p53A138V at 32C, ATP luminescence viability, 24 h; AID 924; 130,000 tested, 0.93% active; Potency, µM (series often up to 46.1 µM), without a hit: at the top dose activity change, negative = cytotoxicity, actives largely listed as cytotoxic;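 also: 0% = DMSO and -100% = full killing by reference compound; nearly all actives have a fitted effect of over 55% in size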
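Cells: H1299 p53ts (A138V), 600/well, pre-incubated 16–30 h at 37C. Cpd up to 46 uM, 24 h, 32C. Readout: ATPlite luminescence, 20 min RT. Normalization: DMSO vs tamoxifen 100 uM. AC50 by Hill equation.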
* hit, by the source's call; ? = inconclusive; . = no result given; [ ] = another dose, or the depositor's remark. A selection: hits, their analogues and other compounds. The true share with any hit is near 1.8%. Unless noted, calls follow the shape of the dose curve; as a rule, active = well fitted curve in the direction sought with a large enough effect; inconclusive = small, poorly fitted or top-dose-only effect, or another doubt; inactive = no such curve, though single readings can be large; an effect the other way counts as inactive or inconclusive. Potency is read from the fitted curve at half-maximal effect.

SMILES	p53ts 39C tox	Peg3 imprint	IkB sig inh	p53ts 32C tox
Cc1c(C(=O)NCC2CCCO2)oc2ccc3c(c12)C(=O)CC(C)(C)O3 (stereo not given)	?	.	.	13µM*
Cc1ccc(-c2nc3cc(N)ccc3o2)cc1	4µM*	-79%	6%	4µM*
Cc1ccc2[nH]c(-c3ccccc3)cc(=O)c2c1	5µM*	-71%	14%	6.3µM*
Clc1ccc(-c2nnn3c2nc(NCc2ccc4c(c2)OCO4)c2ccccc23)cc1	-21%	-1%[10.9 µM]	?	9%
CC(=O)/C=C\C1[C@]2(C)CCCC(C)(C)C2CC[C@@]1(C)O (stereo not given in full)	15%	18%	.	5%
O=C(O)C1CCCCC1C(=O)OCCCCOC(=O)C1CCCCC1C(=O)O (stereo not given)	3%	4%	-1%	-5%
CCc1ccc2oc(-c3cc(N=Cc4cccc(OC)c4O)ccc3O)nc2c1	10µM*	-73%	?	10µM*
O=[N+]([O-])c1ccc2c(N=Nc3ccc4ccccc4c3O)c(O)cc(S(=O)(=O)O)c2c1	-12%[9.22 µM]	8%[10.9 µM]	3%[11.4 µM]	-6%[9.22 µM]
Cc1csc2nc(-c3cccc(NC(=O)c4ccccc4F)c3)cn12	6.3µM*	7%[10.9 µM]	?	?
CCc1ccc(-n2c(=O)c3cccnc3n2CC(=O)Nc2cc(F)ccc2F)cc1	-20%	-8%[10.9 µM]	-3%	-15%
COc1ccc([C@@H]2CC(=O)c3c(O)cc(O[C@@H]4O[C@@H](CO[C@@H]5O[C@@H](C)[C@@H](O)[C@@H](O)[C@H]5O)[C@@H](O)[C@@H](O)[C@H]4O)cc3O2)cc1O	.	.	-1%[11.4 µM]	.
COc1ccc(NC(=O)Cn2c(SCc3ccc(C)cc3)nc3cccnc32)cc1OC	.	.	.	3.2µM*
CCCS(=O)(=O)c1ncc(Cl)c(C(=O)Nc2c(C(=O)Nc3ccccc3)oc3ccccc23)n1	6.3µM*	-39%[10.9 µM]	?	?
COc1ccc(CNC(=O)Cc2c(C(=O)O)c(C)cn2C)cc1	17%	4%[10.9 µM]	-1%	-1%
CCOc1ccccc1NC(=O)c1nn(C)c2c1CSc1ccccc1-2	16µM*	15%[10.9 µM]	-2%	-1%
COC(=O)c1ccccc1NC(=O)c1nc(SCc2ccccc2C)ncc1Cl	17%	-7%[10.9 µM]	0%	-4%
COc1ccc(C)cc1NC(=O)NCc1ccc2c(c1)CCN2C(=O)c1ccccc1	-24%	-4%[10.9 µM]	?	-7%
CC(C)=CC(=O)Nc1ccc2c(c1)OCO2	?	-89%	1%	10µM*
CCn1nc(C)c(CCN(C)C(=O)Nc2cccc(Cl)c2C)c1C	-6%	16%[10.9 µM]	0%	-7%
O=C(Nc1cccnc1)c1cc(-c2cccc(Cl)c2)on1	23%	8%[10.9 µM]	?	6%
CC1(C)[C@@H](O)CC[C@@]2(C)[C@H]1CC[C@]1(C)[C@H]2C(=O)C=C2[C@@H]3C[C@@](C)(C(=O)O)CC[C@]3(C)CC[C@@]21C	.	.	1%[11.4 µM]	.
C=C1CC[C@@H]2O[C@]2(C)CC[C@@H]2[C@H]1CC2(C)C	.	.	0%[11.4 µM]	.
Clc1ccccc1-c1nc(-c2ccncc2)no1	-5%[9.22 µM]	-20%[10.9 µM]	1%[11.4 µM]	-6%[9.22 µM]
Nc1cccc(-c2nc3ccccc3[nH]2)c1	?	-80%	8%	?
CCc1ccccc1NC(=O)c1cc(-c2ccc(Cl)s2)nc2ccccc12	10µM*	-3%[10.9 µM]	?	?
SMILES	p53ts 39C tox	Peg3 imprint	IkB sig inh	p53ts 32C tox
Cc1cc(C(=O)CN2C(=O)c3ccccc3S2(=O)=O)c(C)n1-c1ccccc1	7.9µM*	-61%	?	13µM*
CCCCC(=O)Nc1c(C(=O)N2CCN(c3ccccc3)CC2)oc2ccccc12	16µM*	-3%[10.9 µM]	?	17%
COc1ccc2nc(N3CCCC(C(=O)NCCCN4CCN(C)CC4)C3)sc2c1 (stereo not given)	10µM*	17%	1%	13µM*
COC(=O)c1cc(NC(=O)Cn2nc(C)n3cccc3c2=O)cc(C(=O)OC)c1	-1%	-18%[10.9 µM]	?	-4%
CC(=O)Nc1ccc(SCC(=O)c2cc(C)n(Cc3cccs3)c2C)cc1	2.5µM*	-27%	0%	2.5µM*
CC(=O)c1ccc(S(=O)(=O)Nc2cccc(-c3ccc(N4CCCCCC4)nn3)c2)cc1	6.3µM*	-12%[10.9 µM]	-4%	?
c1ccc(-c2cnc(-c3cccnc3)o2)cc1	-22%	-37%	4%	-29%
O=C(Nc1ccc(F)cc1)c1oc2ccccc2c1NC(=O)C1CCCCC1	-5%	-10%[10.9 µM]	?	-3%
Cc1ccc(S(=O)(=O)NCCSc2nnnn2-c2cc(C)ccc2C)cc1	-3%	-8%	-3%	5%
O=C(NCc1ccccc1)c1ccc(Cc2nc3ccccc3[nH]2)cc1	-10%	.	.	-5%
c1cn2cc(-c3ccc4c(c3)OCO4)nc2s1	13µM*	-80%	0%	16µM*
N#CCCS(=O)(=O)c1nnnn1-c1ccccc1	20µM*	-27%	?	?
O=C(/C=C\Nc1ccccn1)c1ccccc1	?	-83%	?	10µM*
CCOc1ccc(OCc2cccc(C(=O)N3CCOCC3)c2)cc1	13µM*	-99%	?	10µM*
C=CCCCCCCCCCCCc1ccco1	-9%	1%	.	-9%
Cc1cc(N2CCN(C(c3ccccc3)c3ccccc3)CC2)n2ncnc2n1	8%	-44%	2%	12%
O=C1C(Cl)=C(NC2CCc3ccccc32)C(=O)c2ncccc21 (stereo not given)	6.3µM*	-86%	.	2.5µM*
O=C(/C=C/c1cn(CC(O)CN2CCCCCC2)c2ccccc12)c1ccc(Br)cc1 (stereo not given)	?	10%[10.9 µM]	6%	-4%
CCOc1ccc2nc(N3CCCC(C(=O)NCCCOC)C3)sc2c1 (stereo not given)	10µM*	14%[10.9 µM]	-1%	?
Cc1nnc(Sc2nc(Sc3nnc(C)s3)nc(N3CCN(C)CC3)n2)s1	4µM*	-24%	7.9µM*	20µM*
Cc1ccc(Cl)cc1-n1nnc(-c2nsc(NC(=O)c3ccccc3Cl)n2)c1C	-26%	-7%[10.9 µM]	?	28%
Cc1cc(=O)n2[nH]c(-c3ccccc3)cc2n1	-22%	-39%	2%	-21%
Nc1ccc(-c2nc3ccccc3[nH]2)cc1	?	-86%	16%	10µM*
COc1cc(-c2noc(CN3CCN(c4ccccc4)CC3)n2)cc(OC)c1OC	25µM*	7%[10.9 µM]	6%	-4%
Cc1ccc(NC(=O)c2cc(C)n(-c3ccccc3)c2C)cc1	7.1µM*	.	.	.
SMILES	p53ts 39C tox	Peg3 imprint	IkB sig inh	p53ts 32C tox
CCOc1ccc(S(=O)(=O)Nc2ccc(O)c(Sc3ncn[nH]3)c2)cc1	10%	.	.	-2%
NCCCCCCNS(=O)(=O)c1cccc2c(Cl)cccc12	32µM*	?	?	-9%
O=C(NCc1cccs1)c1ccc(CSc2nc3cccnc3n2Cc2ccccc2)cc1	.	.	.	-11%
CCOc1ccc(NC(=O)CSc2oc(-c3ccc(C)cc3)nc2S(=O)(=O)c2ccc(C)cc2)cc1	0.79µM*	-41%[10.9 µM]	-1%	13µM*
CN1CCN(CCNC(=O)c2cnn(-c3cccc(Cl)c3)c2C2CCN(C(=O)OC(C)(C)C)CC2)CC1	-4%	29%[10.9 µM]	-2%	6%
CN1CCN(c2ncc3nc(-c4cccc(C#N)c4)c(=O)n(C)c3n2)CC1	-5%	-17%	-1%[11.4 µM]	-1%
COc1ccc(CCCO[C@@H](Cn2ccnc2)c2ccc(OC)cc2)cc1	32µM*	-16%	?	?
